Only a selection was taken, and hits are over-represented in it overall.
VCAM1 TNFa pot = potentiators of TNFa-induced VCAM1 expression, primary screen, imaging, HUVEC, TNFa stimulus, immunofluorescence; HUVEC TNFa-stimulated VCAM-1 immunofluorescence, high-content imaging; scaled per plate to unstimulated/TNFa-only wells; activation, % at 2 µM; hit rate 0.19% among 93,000;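 active = activation above the screen mean plus 3 SD, with well images confirming the hit on visual review, cut at about 28% in these data, passing the limit was not always enough; inconclusive = activation above that limit but images do not confirm it; inactive = activation not above that limit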;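 note: signal is the number of cytoplasmic VCAM-1 stained grains per positive cell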
VCAM1 pot confirm = potentiators of TNFa-induced VCAM1 expression, confirmation, imaging, HUVEC, triplicate retest; activation, % at 2 µM; 230 tested, under 10 active; HUVEC TNFa-stimulated VCAM-1 immunofluorescence imaging; shares compounds with VCAM1 TNFa pot; AID 1034, 2008;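 active = activation above 30% in triplicate retests at 2 µM, then confirmed by visual review of the well images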;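 note: scaled per plate between unstimulated and TNFa-stimulated DMSO control wells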
* hit, by the source's call; ? = inconclusive.

SMILES	VCAM1 TNFa pot	others
COc1ccc(C(=O)c2ccc(N(C)C)cc2)c2ccccc12	-59.7
CCCN(CCC)C(=O)CSc1nc2ccccc2c(=O)n1C1CCCC1	63.1*	VCAM1 pot confirm=-7.9
C/C(Cl)=C/CN1C(=O)C2C3C=CC(C3)C2C1=O (stereo not drawn)	-13.1
c1ccc(-n2c(Cc3cccnc3)nc3cnccc32)cc1	-6.1
Cc1cc2ncn(-c3ncnc4scc(-c5ccccc5)c34)c2cc1C	8.2
CCOc1ccc(C2/C(=C(/O)c3ccc(OC)cc3)C(=O)C(=O)N2c2cc(C)on2)cc1OC (stereo not drawn)	57.6*	VCAM1 pot confirm=-4.4
O=C(Nc1cc(Cl)cc(Cl)c1)C1CCC(=O)N1Cc1ccccc1Cl (stereo not drawn)	-2.8
CCOCCCNC(=O)CCSc1ccc(C)cc1	10.2
CCOC(=O)c1nc2cc3n(c(C)c-2c1C)C(C)C(CC)=C3C (stereo not drawn)	27.5
CCOc1ccc(-c2nc(C#N)c(NCC(C)C)o2)cc1	2.1
CN(C)C(CNc1nnnn1-c1ccccc1)c1ccco1 (stereo not drawn)	?	VCAM1 pot confirm=-5.8
Cc1c(NC(=O)C(C)Sc2n[nH]c(N)n2)c(=O)n(-c2ccccc2)n1C (stereo not drawn)	6.7
COc1ccccc1C(=O)Nc1cccc(SC)c1	50.6*	VCAM1 pot confirm=-4.0
CCC(=O)Nc1sc2c(c1C(N)=O)CCC2	113.9*	VCAM1 pot confirm=-8.2
c1ccc(COc2ccc(OCCCCN3CCCCC3)cc2)cc1	38.5*	VCAM1 pot confirm=-13.0
COc1cc(NC(=O)NS(=O)(=O)c2ccc(C)cc2)cc(OC)c1	59.7*	VCAM1 pot confirm=-23.2
Cc1nc(NCc2ccccc2)[nH]c(=O)c1CCC(C)C	?	VCAM1 pot confirm=-16.4
COc1cc(NC(=S)NC(=O)c2ccc(C)cc2C)ccc1NC(=O)c1cccs1	-5.1
Cc1cccc(CCNC(=O)CN(C)S(=O)(=O)c2ccc3c(c2)c(=O)n(C)c(=O)n3C)c1	-1.0
CSc1nnc(-c2ccc(NC(=O)CCc3ccccc3)cc2)n1C	?	VCAM1 pot confirm=-5.2
Cc1ccccc1CSCCNC(=O)CCSc1ccccc1	8.6
COCCOC(=O)C1=C(C)OC(N)=C(C#N)C1c1ccc2c(c1)OCO2 (stereo not drawn)	?	VCAM1 pot confirm=2.0
O=C(c1ccccc1)c1cc2ccccc2o1	0.5
O=C(NCC1CCCO1)c1c(O)c2c([nH]c1=O)CCCC2 (stereo not drawn)	7.9
CN1CCN(c2ccccc2NC(=O)c2ccc(OCc3ccccc3)cc2)CC1	7.3
SMILES	VCAM1 TNFa pot	others
O=C(Nc1nccs1)c1ccc(Br)c(S(=O)(=O)N2CCOCC2)c1	-35.1
O=C(CCCCCN1C(=O)c2ccccc2C1=O)Nc1nccs1	-50.1
O=c1oc2ccccc2c2c1ncn2C1CCCCC1	4.1
O=C(O)CCCC(=O)Nc1ccccc1C(=O)O	1.5
CC(NC(=O)c1ccc(Cl)cc1)c1nnc(SCc2ccc([N+](=O)[O-])cc2)n1C (stereo not drawn)	-4.1
Cc1ccc(Sc2ncccc2COC(=O)Nc2ccccc2)cc1	13.9
O=C(NCCc1ccccc1F)[C@@H]1CSC2c3ccccc3C(=O)N21 (stereo partly drawn)	0.9
COc1ccc(-n2nnnc2SCC(=O)c2cc3ccccc3o2)cc1	3.3
NCCN1CCN(CCN)CC1	-94.4
Cc1cccc(Oc2coc3cc(OC(=O)c4cc5ccccc5oc4=O)ccc3c2=O)c1	-22.4
CCCOc1ccc(CC(=O)NCc2ccco2)cc1OC	-1.7
COC(=O)c1sccc1NC(=O)c1ccc(Br)s1	-52.6
COc1ccc(Cl)cc1N(CC(=O)Nc1ccccc1SC)S(C)(=O)=O	-5.9
CCOC(=O)Cc1nnc(NC(=O)CSc2nnc3c4ccccc4n(C)c3n2)s1	-8.2
Cn1c(=O)cc(OCC(=O)NC2CCCCC2)c2ccccc21	-26.0
O=C(Nc1ccc(N2CCN(C(=O)c3ccco3)CC2)c(Cl)c1)c1cc2ccccc2o1	?	VCAM1 pot confirm=-11.1
CCn1c(SCC(=O)N2CCN(c3cccc(Cl)c3)CC2)nc2ccccc2c1=O	-96.1
Cc1ccnc(SCCn2c(N3CCCCC3)nc3c2c(=O)n(C)c(=O)n3C)n1	-3.4
CCOC(=O)c1cc2c(nc1N)CC(C)(CC)OC2 (stereo not drawn)	2.2
O=C(Nc1ccc(-c2cc3ccccc3oc2=O)c(Cl)c1)c1cccnc1	-8.2
Cc1ccccc1Cn1nnc2c1C(=O)c1ccccc1C2=O	46.2*	VCAM1 pot confirm=-13.0
O=C(NCc1ccco1)c1ccccc1F	1.3
CC(=O)c1ccc(C(C)(C)c2ccc(C(C)=O)s2)s1	13.2
Brc1ccc(-c2nc(N/N=C/c3cccnc3)c3ccccc3n2)cc1	-41.0
COc1cc(OC)cc(C(=O)n2nc(C)cc2C)c1	-6.9
CCCNC(=O)CCC(NS(=O)(=O)c1ccc(C)cc1)C(=O)NCCC (stereo not drawn)	73.0*	VCAM1 pot confirm=-13.7
CN(C)c1oc(-c2ccccc2Cl)nc1C#N	41.1*	VCAM1 pot confirm=5.0
